This note sets out measurements from PubChem BioAssay AID1220 (Sanford-Burnham Center for Chemical Genomics, 2008).

The structures appear in SMILES notation. Out of some 190,000 compounds screened, about 1,300 (0.68%) were called active. Rule as the data show it: active = inhibition above about 50%; inactive = the rest. Only a selection was taken, and actives are over-represented in it overall.

The term inhibition denotes the drop in the measured response relative to a control, in per cent.

Sequence of Mannose-6-phosphate isomerase (Homo sapiens) (P34949 whole entry, looked up): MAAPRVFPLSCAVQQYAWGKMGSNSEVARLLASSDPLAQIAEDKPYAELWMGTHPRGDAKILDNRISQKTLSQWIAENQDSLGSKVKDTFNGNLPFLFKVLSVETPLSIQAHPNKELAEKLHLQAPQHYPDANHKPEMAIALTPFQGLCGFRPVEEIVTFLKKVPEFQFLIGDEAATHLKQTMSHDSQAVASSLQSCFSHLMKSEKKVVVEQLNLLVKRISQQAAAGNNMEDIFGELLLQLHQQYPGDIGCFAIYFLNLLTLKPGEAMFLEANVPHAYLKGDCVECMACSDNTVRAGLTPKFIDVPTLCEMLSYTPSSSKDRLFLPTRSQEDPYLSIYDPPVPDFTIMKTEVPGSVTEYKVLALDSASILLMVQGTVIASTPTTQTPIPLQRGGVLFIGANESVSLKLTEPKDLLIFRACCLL

The test has as its target Mannose-6-phosphate isomerase (Homo sapiens) (UniProt P34949). The experiment in a line: MPI inhibition at elevated mannose 6-phosphate – biochemical, fluorescence intensity, high mannose 6-phosphate, primary screen (AID 1220). As to conditions: recombinant PMI enzyme, coupled fluorescence intensity; at 20 µM; hits give high values.
For `CC1=C(C)C(=O)C(CCCCC#CCCCC#CCO)=C(C)C1=O`, the inhibition was 19.9% (inactive).

Regarding `COc1ccc(CC(NC(C)=O)C(=O)NC2CCN(S(=O)(=O)c3ccccc3)CC2)cc1OC` (stereo not given), the inhibition was 4.4% (inactive).

As for `COc1ccc(C2CC(c3c(Cl)cccc3Cl)n3nc(N)nc3N2)cc1` (stereo not given), the inhibition is 56.3% (active).

With `COc1cnc(-c2ccccn2)nc1Sc1cccc(Cl)c1`, the inhibition is 2.4% (inactive).

For the compound `CCN1C(=O)/C(=C/C=C2\C=CN(CC)c3ccccc32)SC1=S`, the inhibition is 64.1% (active).

As for `CCOC(=O)N1CCN(C(=O)Nc2ccc3nc(-c4ccccn4)c(-c4ccccn4)nc3c2)CC1`, the inhibition was 25.7% (inactive).

Consider `O=C(CN1C(=O)c2cccc3cccc(c23)C1=O)N1CCN(c2ccccn2)CC1`, for which the inhibition is -1.5% (inactive).

With `COCc1c(C(=O)N/N=C(/C)c2ccccc2)nnn1-c1nonc1N`, the inhibition was 6.3% (inactive).

In the case of `O=C(O)Cc1c[nH]c2cccc(O)c12`, the inhibition is 51.5% (active).

On to `NC(=O)C1CCN(C(=O)CSc2nc3ccccc3[nH]2)CC1`, for which the inhibition is 2.1% (inactive).

On to `COc1ccccc1N=c1c2c([N+](=O)[O-])cc([N+](=O)[O-])cc2n(O)n1-c1ccccc1OC`, for which the inhibition is -1.7% (inactive).

Take `O=C(NCc1cccnc1)NC1CCCN1S(=O)(=O)c1ccc(Cl)cc1` (stereo not given): the inhibition is -3.5% (inactive).

`CCN(CC)C(=O)N1c2ccccc2CC(N(CC)CC)c2ccccc21` (stereo not given): the inhibition was -19.4% (inactive).

As for `Cc1nnc(N/N=C/c2c(Cl)cccc2Cl)n1N`, the inhibition is 32.3% (inactive).

Turning to `Cc1ccc(S(=O)(=O)/N=C2/C=C(Sc3ncn[nH]3)C(=O)c3ccccc32)c(C)c1`, the inhibition is 92.7% (active).

For `Cc1ccc(OCC(=O)c2cc(C)c(C)cc2C)c([N+](=O)[O-])n1`, the inhibition is 4.2% (inactive).

On to `Cc1ccc2[nH]c3c(c2c1)CCC3=O`, for which the inhibition was 15.5% (inactive).

Consider `CCCN1CCC(NC(=S)Nc2ccc(OC)c(OC)c2)CC1`, for which the inhibition is -3% (inactive).

On to `CC(=O)N1CCc2cc(NC(=O)c3ccc(C)cc3)ccc21`, for which the inhibition was 3.7% (inactive).

On to `COc1cc(N=c2ssnc2Cl)cc(OC)c1`, for which the inhibition is 27.3% (inactive).

On to `CCOC(=O)/C(C#N)=C\c1cc(OC)c(OC)cc1[N+](=O)[O-]`, for which the inhibition is 69.6% (active).

As to `Cc1ccc(Sc2nc3c(c(=O)[nH]c(=O)n3C)n2CCc2ccccc2)cc1`, the inhibition is 18.4% (inactive).

As for `Cc1nnc(N/N=C/c2ccc([N+](=O)[O-])cc2)n1N`, the inhibition was 68.7% (active).

For `Cc1cccc(C)c1NC(=O)CC1SC2=NCCN2C1=O` (stereo not given), the inhibition is 6.8% (inactive).

In the case of `Cc1ccc(Cl)cc1N1CCN(C(=O)CCC(=O)O)CC1`, the inhibition is -5.1% (inactive).

With `O=C(COc1ccccc1)N(Cc1cc2ccccc2[nH]c1=O)CC1CCCO1` (stereo not given), the inhibition is 0.7% (inactive).

`O=[N+]([O-])c1cccc(-c2ccc(C(=S)N3CCOCC3)o2)c1`: the inhibition was 47% (inactive).

On to `CCOC(=O)c1cc(CC)sc1NC(=O)CC1Sc2ccc(C(F)(F)F)cc2NC1=O` (stereo not given), for which the inhibition was -5.2% (inactive).

As for `O=c1c2ccccc2ncn1Cc1cccc2ccccc12`, the inhibition is 7.1% (inactive).

For `O=C(Nc1ccc(F)cc1)Nc1ccc(N2CCOCC2)c2nonc12`, the inhibition is 38% (inactive).

`CCN(CC)S(=O)(=O)c1ccc(Cl)c(NC(=O)c2ccc(C#N)cc2)c1`: the inhibition was -3.1% (inactive).

For the compound `CC(C)NC(=S)Nc1ccc2[nH]c(=O)[nH]c2c1`, the inhibition is -22% (inactive).

Take `Cc1cc(O)c(C=Nc2ccc(Cl)cn2)c(=O)o1`: the inhibition is -60.9% (inactive).

As to `CC1Cc2ccccc2N1c1ncnc2c1nnn2Cc1ccccc1Cl` (stereo not given), the inhibition is -1.3% (inactive).

For the compound `CC1=C(C)/C(=N\OS(=O)(=O)c2ccccc2)C=CC1=O`, the inhibition is 49% (inactive).

Regarding `O=C1/C(=C\c2ccco2)SC(=S)N1c1ccc(O)cc1`, the inhibition was 39.1% (inactive).

As for `Cc1nc([N+](=O)[O-])c(C(=O)OCc2ccccc2Br)n1C`, the inhibition is -9.7% (inactive).

For `CCN(C(=O)c1ccc(NC(C)=O)cc1)c1ccccc1C`, the inhibition was -3% (inactive).

Take `O=c1cc(CO)oc(C(Nc2cccc(C(F)(F)F)c2)c2ccccn2)c1O` (stereo not given): the inhibition was 43.6% (inactive).

For `NC(=O)c1cc2ccccc2o/c1=N/NC(=O)c1cccs1`, the inhibition was 2.2% (inactive).

Take `CC(=O)N1CC(c2ccccc2)C(c2ccc(Cl)cc2)=N1` (stereo not given): the inhibition was 11.8% (inactive).

Turning to `CCCCC(=Nc1ccc(N)cc1)C1=C(O)C(C(=O)OC)C(C)(C)CC1=O` (stereo not given), the inhibition was 15.5% (inactive).

Consider `CCN(CC)c1ccc(/C=N/N2CCN(Cc3ccccc3)CC2)c(O)c1`, for which the inhibition was 53% (active).

Turning to `N#CCSc1nc2sc3c(c2c(=O)n1C1CCCCC1)CCCC3`, the inhibition was 52.4% (active).

For the compound `COC(=O)c1ccc(C(=O)Nc2ccc(N)cc2N)cc1`, the inhibition is 50.3% (active).

On to `Clc1ccc(-c2ccc(C=Nc3ccc(N4CCOCC4)cc3)o2)c(Cl)c1`, for which the inhibition was 47.6% (inactive).

For `O=C1CN(CC(=O)N2CCOCC2)c2ccccc2O1`, the inhibition was 51.9% (active).

Regarding `CCNC(=S)N/N=C/c1ccccc1[N+](=O)[O-]`, the inhibition was -1.5% (inactive).

In the case of `CCOC(=O)N1CCc2c(sc3c2C(=O)NC(c2ccccc2)N3)C1` (stereo not given), the inhibition is 60.6% (active).

For `Cc1ccc(OCC(=O)N/N=C\c2c(C)[nH]n(-c3ccccc3)c2=O)c([N+](=O)[O-])c1`, the inhibition is -3.5% (inactive).

Take `COc1cccc(C(=O)Nc2ccc(S(=O)(=O)Nc3onc(C)c3C)cc2)c1`: the inhibition was -1.9% (inactive).

For the compound `Cn1cc(S(=O)(=O)CC(=O)N2CCCc3ccccc32)c2ccccc21`, the inhibition is 6.6% (inactive).

As to `O=C(NC(=S)Nc1cccc2ncccc12)c1cccs1`, the inhibition is 67.1% (active).

`COc1ccc(C(=O)c2ccc(OC)c3cccc(O)c23)cc1OC`: the inhibition is 14.7% (inactive).

As to `COc1ccc(C(CNC(=O)CCOc2ccccc2)N(C)C)cc1` (stereo not given), the inhibition was -3.8% (inactive).

As for `NNC(=O)COc1cccc2cccnc12`, the inhibition was -9.1% (inactive).

With `COC(=O)COc1ccc(S(=O)(=O)NCc2cccnc2)cc1`, the inhibition is 4.3% (inactive).

Turning to `O=C(Nc1ccc2c(c1)CCC2)Nc1ccc2c(c1)OCO2`, the inhibition was 11% (inactive).

As for `Fc1ccc(-n2nnc(-c3cccnc3)n2)cc1`, the inhibition is -1.8% (inactive).

For the compound `COc1ccc(-n2c(CSc3nc(C)cc(C)n3)nnc2SCC(=O)Nc2nccs2)cc1`, the inhibition is 1.3% (inactive).

As for `Cc1ccc(NC(=S)Nc2cccc3cnccc23)c(C)c1`, the inhibition was 25.7% (inactive).

`N#Cc1cc2c(nc1SC1CC(=O)N(c3ccccc3)C1=O)CCC2` (stereo not given): the inhibition was 35.2% (inactive).

Consider `COc1cccc(CN2CCN(Cc3[nH]c4ccccc4c3C)CC2CCO)c1` (stereo not given), for which the inhibition is -0.2% (inactive).

On to `Cc1ccc(CNC(=O)CCc2nc3ccccc3c(=O)[nH]2)cc1`, for which the inhibition was 2.2% (inactive).

As for `COc1cc(C(=O)O/N=C2\CCCc3c2ccc(OC)c3[N+](=O)[O-])cc(OC)c1OC`, the inhibition is 13.8% (inactive).

Consider `O=C(NCc1ccccc1)Nc1cccn(Cc2ccccc2F)c1=O`, for which the inhibition was 20.5% (inactive).

Regarding `CCn1c(SCC(=O)N/N=C/c2ccc(C)o2)nnc1-c1ccccc1`, the inhibition was 3.1% (inactive).

For `CC1=CC2(O)OCCN(CCO)C2=CC1=O` (stereo not given), the inhibition is 57.4% (active).

Consider `COc1ccc(/C=C/C(=O)c2ccc(OC)cc2OC)cc1`, for which the inhibition was 2.1% (inactive).

As for `CC[n+]1c(/C=C/N(C)c2ccccc2)oc2ccc(F)cc21`, the inhibition was 26.2% (inactive).

With `Cc1cc(Br)ccc1-n1[nH]c(C)c(C=Nc2cccc3nsnc23)c1=O`, the inhibition was 70.9% (active).

Consider `CCn1cc(C(=O)O)c(=O)c2cnc(N3CCN(C(=O)Nc4cccc5ccccc45)CC3)nc21`, for which the inhibition was 58.3% (active).

For `Cc1ccc(-n2cccc2/C=C2\C(=N)N3N=C(c4ccco4)SC3=NC2=O)cc1`, the inhibition is -16.6% (inactive).

On to `CCOC(=O)C1=C(C)Nc2ncnn2C1c1ccccc1F` (stereo not given), for which the inhibition is -19.1% (inactive).

`CN(C)c1nc(Oc2ccc(=O)[nH]n2)nc(N2CCCCC2)n1`: the inhibition was -0.1% (inactive).

On to `CCCNC(=O)Cc1c(O)c2ccccc2[nH]c1=O`, for which the inhibition was 6.5% (inactive).

Turning to `COc1ccc(C(=O)C[n+]2cn(C(F)F)c3ccccc32)c(F)c1`, the inhibition was -11.8% (inactive).

As for `Cc1csc(=Nc2cccnc2)n1Cc1ccco1`, the inhibition was 2.8% (inactive).

In the case of `COc1ccccc1NCC(=O)N/N=C(\C)c1ccc(Br)s1`, the inhibition is 11.6% (inactive).

Turning to `CC1=CC(C)(C)Nc2ccc(OC(=O)C(C)N3C(=O)c4ccccc4C3=O)cc21` (stereo not given), the inhibition is 24.3% (inactive).

With `CO[C@H]1C=CO[C@@]2(C)Oc3c(C)c(O)c4c(O)c(c(C=NN5CCN(C6CCCC6)CC5)c(O)c4c3C2=O)NC(=O)C(C)=CC=C[C@H](C)[C@H](O)[C@@H](C)[C@@H](O)[C@@H](C)[C@H](OC(C)=O)[C@@H]1C`, the inhibition is 73.8% (active).

Turning to `CCOC(=O)c1c(C)n(C)c2ccc(O)c(CN3CCC(C)CC3)c12`, the inhibition was 22.9% (inactive).

`Oc1ccc(/C=N/NC(=S)NCCN2CCOCC2)c(O)c1`: the inhibition was -21.6% (inactive).

`CC1(C)CC(=O)C(C=Nc2ccc(N)cc2)=C(O)C1`: the inhibition is 33.3% (inactive).

As to `Cc1ccccc1N1CC(=O)N(c2ccccc2C)CC1=O`, the inhibition is -4.3% (inactive).

With `CC(=O)N1CCC(=NNS(=O)(=O)c2ccc(C)c([N+](=O)[O-])c2)CC1`, the inhibition was -31.5% (inactive).

Regarding `CCOc1cc(N2CCOCC2)c(OCC)cc1NC(=O)c1ccc(C)cc1`, the inhibition is 27.3% (inactive).

For the compound `Cc1cc(C)c(S(=O)(=O)Nc2cccc(S(=O)(=O)NC3=NCCC3)c2)c(C)c1`, the inhibition was -4.4% (inactive).

Regarding `O=C(CSc1nc2ccccc2c(=O)n1-c1ccccc1)N1CCc2ccccc2C1`, the inhibition was 8% (inactive).

Turning to `Nc1ccc2nn(-c3ccccc3)nc2c1`, the inhibition is 57.9% (active).

Turning to `COc1ccc(CCNC(=O)CSc2nc3ccccc3o2)cc1`, the inhibition was 1.3% (inactive).

As for `COc1ccc(N=Cc2cccc(C)c2O)cc1Cl`, the inhibition is 7.9% (inactive).

On to `CCN(CC)c1ccc(N=Cc2ccc(N(CC)CC)cc2O)cc1`, for which the inhibition is 19.5% (inactive).

Consider `Cc1ccc(S(=O)(=O)N2CCOCC2)cc1C(=O)Nc1ccccn1`, for which the inhibition is 4.2% (inactive).

In the case of `Cc1nnc(NC(=O)C(C)Oc2ccc3c(C)cc(=O)oc3c2)s1` (stereo not given), the inhibition was -8.9% (inactive).
